Source: PubChem BioAssay
HIF act – HIF pathway transcriptional activators, primary screen, cell-based, U2OS HRE-luciferase, luminescence; activation, % at 7.5 µM (by protocol); 0.32% of 300,000 active; U2OS HRE-luciferase reporter; normalized: DMSO 0%, desferrioxamine 100%;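 active means mean activation of at least 10% of the iron chelator positive control signal, with at least half of replicates also reaching 10%; inconclusive means mean and replicate majority disagree about reaching 10%; inactive means mean and most replicates under 10%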
AHR activator – AHR activators, primary screen, cell-based, luminescence, luciferase reporter, human | Aryl hydrocarbon receptor (Homo sapiens), P35869 | 2.5% of 320,000 active | activation, % at 5 µM | AHR-responsive luciferase reporter cells | AID 2796, 2010; in the data active means activation above about 47%;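 further: 0% = vehicle wells and 100% = reference agonist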
Platelet DG rel – inhibitors of platelet dense granule secretion, primary screen, cell-based, MLPCN, human platelets | human platelet-rich plasma, SFLLRN dense granule ATP release, luminescence | 0.22% of 300,000 active | inhibition, %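 (compounds screened at 7.5 µM in platelet-rich plasma)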 | AID 1663, 2009;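 active means mean replicate score, as percent of positive control, at or above 50; inconclusive means mean below 50 but at least one replicate at or above 50; inactive means mean and every replicate below 50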
pCIP destab – p/CIP-EGFP fusion destabilizers, primary screen, fluorescence, F442A cells. Q05BA5. decrease of EGFP signal, % at 10 µM. 16 h. 0.01% of 290,000 active;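 active means EGFP signal decrease of at least 30% at 10 µM or well 3 SD below plate mean, unless failing retest; inactive means the rest, including hits failing retest or dose response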
PolyA inhibitor – polyadenylation inhibitors in yeast reporter cells, primary screen, luminescence, S. cerevisiae | S. cerevisiae SKY197-pL101 polyadenylation reporter, beta-gal luminescence; efflux-impaired pdr1/pdr3 knockout yeast; score 100 = 6 SD above DMSO | activity score, % at 12 µM | 0.02% of 300,000 active | AID 1875, 2009;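 active means lowest replicate activity score at least 50, where 100 means six control SD above control mean; inconclusive means lowest score under 50 but half or more replicates reach 50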;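 further: yeast exposed to compound for 9 h at 30 °C; higher score means more reporter readthrough which indicates perturbed polyadenylation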
* = called active by the depositor; u = inconclusive; x = no result shown. In the library only some 2.8% were active in any assay of this set; here they are far more common.

SMILES | HIF act | AHR activator | Platelet DG rel | pCIP destab | PolyA inhibitor
C[n+]1ccc(/C=C/c2ccccc2O)c2ccccc21 | 0.0 | 63.4* | -2.8 | 0.6 | -8.8
COc1cc(NC(=S)N2CCCCC2C)cc(OC)c1OC (centres undefined) | -0.2 | -0.9 | 11.1 | -4.9 | -2.9
COc1ccccc1NC(=S)N1CCC(c2nc3cc(C)c(C)cc3[nH]2)CC1 | 0.2 | 52.0* | 2.4 | -20.7 | -0.3
COc1ccc(-c2cc(=O)c3ccccc3s2)cc1 | 0.8 | 94.1* | 2.4 | -9.5 | -25.0
Cc1[nH]c2ccccc2c1SCCN | 0.3 | 4.4 | 0.7 | x | 2.6
O=C(Cn1c(SCC(=O)NC2CCCC2)nnc1-c1ccncc1)Nc1ccc2c(c1)OCO2 | 0.1 | 66.2* | -6.9 | -5.7 | 20.7
CC(C)(C)c1ccc(Oc2ccc(NC(=O)c3cccs3)cn2)cc1 | -1.0 | -6.2 | -2.9 | -10.1 | -23.6
Cc1cc2n(n1)C(c1ccccc1)Nc1ccccc1-2 (centres undefined) | 0.5 | 22.7 | -6.8 | -0.2 | x
COc1cc(/C=N/Nc2ccc(F)cc2F)cc(OC)c1OC | 2.1 | 70.2* | 1.6 | -6.6 | -40.4
C=CCc1cccc(/C=N/NC(=O)c2ccccc2OC)c1O | 6.9 | 76.9* | 5.1 | 3.2 | 2.5
COc1ccc(C)cc1Nc1n[n+](-c2ccccc2)c(-c2ccc(SC)cc2)s1 | 4.8 | 72.7* | -4.2 | -15.0 | -20.3
COc1ccc(-c2nc3ccccn3c2Cl)cc1 | 0.0 | 40.5 | 26.1 | -15.7 | -0.3
CC(=O)N(/N=C1\Sc2ccccc2C1=O)c1ccc(C)cc1C | -2.2 | 37.7 | 23.7 | -9.0 | -3.7
Cc1cccn2c(=O)c3cc(C(=O)NC4CCCC4)c(=N)n(C4CCCC4)c3nc12 | -27.4 | 53.7* | -3.0 | -3.9 | -5.3
COc1cc(NC(=S)Nc2ccccn2)c(OC)cc1Cl | 0.4 | 58.5* | 2.7 | 16.1 | -8.4
CC(C)CCNC(=O)C1CCN(S(=O)(=O)c2ccc(-n3cnnn3)cc2)CC1 | -0.1 | 2.6 | 1.4 | -4.5 | -6.6
Cc1cc(NC(=O)CSc2nnc(-c3cccnc3)n2Cc2ccccc2)no1 | -0.5 | -0.9 | -3.8 | 2.2 | 6.2
Nc1ccc(-c2nc3ccc(N)cc3s2)cc1 | 1.5 | -5.7 | 54.2* | -0.6 | -0.4
Cc1ccc(NC(=O)c2cc3cccc([N+](=O)[O-])c3[nH]2)cc1 | 1.8 | 70.7* | -5.7 | -10.9 | -3.7
O=C(NCCN1CCOCC1)c1cc(-c2cccs2)on1 | 0.0 | 61.6* | 4.6 | -2.1 | x
CCOC(=O)N1CCC(N(CCN(C)C)C(=S)Nc2cc(C)cc(C)c2)CC1 | -0.3 | 3.6 | -1.6 | 0.3 | 7.0
Cc1ccc(-c2csc(NC(=O)C3CSC4(C)CCC(=O)N34)n2)cc1 (centres undefined) | 0.1 | 4.7 | -3.1 | x | 7.2
Cc1cc(Cl)ccc1C(=O)C1CCCN(C(=O)c2snnc2C)C1 (centres undefined) | 0.0 | 0.9 | 0.8 | -10.0 | 54.5*
CC(=O)Nc1ccc(-c2sc(Nc3cccc4ccccc34)n[n+]2-c2ccccc2)cc1 | 0.8 | 81.0* | 1.9 | -1.2 | -6.4
COc1ccc(CN2CCN(S(=O)(=O)c3ccc(NC(C)=O)cc3)CC2)c(OC)c1OC | 0.4 | 9.0 | 1.4 | -1.2 | -2.8
SMILES | HIF act | AHR activator | Platelet DG rel | pCIP destab | PolyA inhibitor
Fc1ccccc1Nc1nc2ccccc2o1 | 1.0 | 4.8 | 58.0* | 10.6 | u
Nn1c(-c2ccccc2)nc2cc(Cl)ccc2c1=O | 1.0 | 52.5* | 1.1 | -9.8 | 13.1
COc1cc2sc(NC(=O)c3ccco3)nc2cc1Cl | 3.7 | 49.5* | 11.0 | -22.4 | -1.9
C[n+]1c2n(c3ccccc31)N=C(c1ccc(Cl)cc1)CS2 | 0.3 | 64.2* | 0.7 | -6.8 | u
Cc1c(Cl)cccc1NC(=S)N=Nc1c(O)n(CN2CCOCC2)c2ccccc12 | 1.0 | 53.1* | -0.2 | 5.3 | x
CCn1c2ccccc2c2cc(NC(=O)COc3ccccc3OC)ccc21 | 0.1 | 62.3* | -12.9 | -5.5 | -14.2
COc1cccc(NC(=S)NCc2ccncc2)c1 | 0.0 | 7.4 | 11.4 | -9.0 | 25.2
COc1ccc(CNC(=O)/C=C/c2ccccc2[N+](=O)[O-])cc1 | 0.3 | 10.2 | 1.3 | -6.4 | 23.1
N#CCCOC1(C#CCN2CCCC2)CCCCC1 | -0.1 | -0.4 | 5.2 | -5.0 | 8.1
Cc1ccnc(NC(=O)c2cnc(Cl)c(Cl)c2)c1 | 2.2 | 58.1* | 7.3 | 5.2 | -21.7
O=c1oc2ccccc2cc1-c1nc2c(s1)CCc1ccccc1-2 | 0.9 | 71.2* | -3.9 | 1.8 | -9.6
CCc1nnc(NC(=O)CSc2nnc(Cc3cccn3C)n2CCOC)s1 | -0.4 | 1.9 | 52.4* | 9.5 | u
FC(F)(F)c1cccc(-n2cc(-c3ccccc3)[nH]c2=S)c1 | 1.7 | 61.3* | -2.4 | 4.0 | -14.3
O=C(NCc1ccccn1)c1cccc(S(=O)(=O)N2CCc3ccccc32)c1 | x | 4.7 | x | x | x
O=C(CSc1nnc(-c2ccccc2F)o1)Nc1ccc(N2CCOCC2)cc1 | x | 6.3 | x | x | x
Cc1ccccc1NC(=O)Cc1nnc(SCC(=O)NC2CCCCC2)n1C | 0.3 | -0.6 | -4.6 | -12.2 | 17.7
CCc1ccccc1C1C(=O)c2ccccc2C1=O | 0.1 | -1.5 | -9.9 | x | -11.9
Cc1c(C(=O)N/N=C/c2cccnc2)sc(=S)n1C | -2.4 | 36.5 | -3.2 | 0.7 | -12.0
C/C(=N\NC(N)=O)c1ccccc1Cl | -0.1 | 1.0 | 6.2 | -7.5 | -14.9
CSC(=S)N/N=C(\C)c1ccc(Br)cc1 | 0.4 | 19.1 | -3.4 | 2.3 | -13.6
CCCOc1ccc(/C(O)=C2\C(=O)C(=O)N(c3ccccn3)C2c2ccccc2F)cc1C (centres undefined) | 2.5 | 3.5 | 4.6 | -0.7 | -10.0
Cc1ccc(C(=O)Nc2nc3ccccc3n2CCN2CCCC2)cc1 | 3.6 | 47.1* | 6.4 | 8.3 | 5.4
N#Cc1cccn1-c1nccc(-c2cccs2)n1 | 0.6 | 65.1* | 1.1 | -131.4 | -39.8
CCOC(=O)CNC(=O)c1sc2ncnc(N3CCc4ccccc4C3)c2c1C | 0.2 | 45.2 | -5.3 | -3.6 | -0.6
Cc1ccc(-c2nnc(SCC(=O)NC3CCS(=O)(=O)C3)nc2-c2ccc(C)cc2)cc1 (centres undefined) | 0.1 | 12.2 | 0.9 | 1.7 | -18.3
SMILES | HIF act | AHR activator | Platelet DG rel | pCIP destab | PolyA inhibitor
Cc1[nH]c2ccccc2c1-c1csc(NC(=O)CN2CCOCC2)n1 | 0.6 | 70.5* | 0.0 | -8.7 | 2.8
CN1/C(=C/c2cc[n+](C)c3ccccc23)C=Cc2ccccc21 | x | x | x | -15.2 | x
N#Cc1ccc(-c2csc(NNC(=O)c3ccc(Br)cc3)n2)cc1 | 9.7* | 32.4 | -21.6 | 2.6 | -19.3
O=C(Nc1cccc(NC(=O)c2ccccc2Cl)c1)c1ccco1 | -0.2 | 6.0 | 59.3* | -14.5 | -8.7
O=C(O)/C=C/C(=O)NC1CC1 | 0.0 | 1.0 | -16.7 | 4.3 | 9.7
Cc1ccc2nc(SCC(=O)Nc3ccc(C(N)=O)cc3)[nH]c2c1 | -0.3 | 24.5 | -3.8 | 1.5 | -5.8
